Laboratory results from PubChem BioAssay.
Calls of active or inactive are those of the source. Unless noted, no rule for the calls is given here.

Columns and labels:
[1] = HepG2 liver cancer cell viability effects, profiling panel, resazurin fluorescence, 24 h, PK04 Diversity Set (AID 1172); settings: higher = more signal
[2] = basal S. cerevisiae growth modulation, no modifier, primary screen, OD600, strain BY4716, 24 h, basal condition (AID 1173); settings: OD600, 24 h, higher = more signal, called active from +8 up or from −8 down
[3] = MM1S myeloma cell viability, profiling panel, resazurin fluorescence, basal, 24 h, PK04 Diversity Set (AID 1174); settings: higher = more signal, called active from +8 up or from −8 down;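 also: MM1S multiple myeloma cell line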
[4] = target: Dihydroorotate dehydrogenase (quinone), mitochondrial (Plasmodium falciparum (isolate 3D7)) (UniProt Q08210); assay: PfDHODH enzyme inhibitors, primary screen, biochemical, C-terminal His tag, absorbance 600 nm (AID 1175); settings: DCIP absorbance 600 nm, higher = more signal, called active from +8 up or from −8 down;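 also: recombinant parasite enzyme with a five histidine tag at its C terminus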
Chain of Dihydroorotate dehydrogenase (quinone), mitochondrial (Plasmodium falciparum (isolate 3D7)) (Q08210 whole entry, looked up): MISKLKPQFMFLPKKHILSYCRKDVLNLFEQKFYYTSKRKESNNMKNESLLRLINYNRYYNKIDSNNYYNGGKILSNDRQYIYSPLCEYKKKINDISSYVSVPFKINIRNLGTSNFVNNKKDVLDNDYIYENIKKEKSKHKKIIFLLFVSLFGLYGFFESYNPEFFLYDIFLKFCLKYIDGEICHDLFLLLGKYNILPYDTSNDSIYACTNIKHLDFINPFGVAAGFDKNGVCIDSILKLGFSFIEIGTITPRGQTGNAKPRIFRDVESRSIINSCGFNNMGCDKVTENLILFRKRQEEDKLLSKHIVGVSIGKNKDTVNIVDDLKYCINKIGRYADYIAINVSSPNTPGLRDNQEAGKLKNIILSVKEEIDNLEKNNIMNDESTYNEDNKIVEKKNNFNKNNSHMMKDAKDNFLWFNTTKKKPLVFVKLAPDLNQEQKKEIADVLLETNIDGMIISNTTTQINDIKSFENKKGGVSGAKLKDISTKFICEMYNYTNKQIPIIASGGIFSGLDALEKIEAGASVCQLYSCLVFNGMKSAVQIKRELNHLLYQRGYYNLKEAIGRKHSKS

[5] = P. aeruginosa biofilm formation inhibitors, primary screen, strain PAO1, LB-PBS medium, absorbance 600 nm (AID 1176); settings: P. aeruginosa PAO1 growth/biofilm, A600, 12 h; higher = more signal
[6] = S. cerevisiae RM11-1a growth modifiers, primary screen, strain RM11-1a, OD600, basal, 24 h (AID 1177); settings: OD600, 24 h, higher = more signal, called active from +8 up or from −8 down;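 also: cultures grown under basal conditions with no added stressor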
[7] = E. coli acrAB mutant growth effects, primary screen, E. coli filamentation inducers, strain DRC39, OD650, 24 h (AID 1178); settings: higher = more signal, called active from +8 up or from −8 down;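 also: growth measured as culture turbidity by optical density at 650 nm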
[8] = E. coli acrAB mutant growth effects, primary screen, E. coli filamentation inducers, strain DRC39, OD650, 48 h (AID 1179);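 also: screen aims at cell division blockers that make cells filament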; settings: E. coli DRC39 delta-acrAB growth, higher = more signal, called active from +8 up or from −8 down
[9] = RPMI8226 myeloma cell viability, profiling panel, resazurin fluorescence, basal, 24 h, PK04 Diversity Set (AID 1180); settings: higher = more signal;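 also: RPMI8826 multiple myeloma cell line at 5000 cells per well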
[10] = target: E3 ubiquitin-protein ligase XIAP (Homo sapiens) (UniProt P98170); assay: XIAP binders, primary screen, biophysical, small-molecule microarray, fluorescence 635 nm (AID 1181); settings: small-molecule microarray binding, higher = more signal;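 also: score merges 667 nm emission and signal to noise over triplicate slides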
Chain of E3 ubiquitin-protein ligase XIAP (Homo sapiens) (P98170 whole entry, looked up): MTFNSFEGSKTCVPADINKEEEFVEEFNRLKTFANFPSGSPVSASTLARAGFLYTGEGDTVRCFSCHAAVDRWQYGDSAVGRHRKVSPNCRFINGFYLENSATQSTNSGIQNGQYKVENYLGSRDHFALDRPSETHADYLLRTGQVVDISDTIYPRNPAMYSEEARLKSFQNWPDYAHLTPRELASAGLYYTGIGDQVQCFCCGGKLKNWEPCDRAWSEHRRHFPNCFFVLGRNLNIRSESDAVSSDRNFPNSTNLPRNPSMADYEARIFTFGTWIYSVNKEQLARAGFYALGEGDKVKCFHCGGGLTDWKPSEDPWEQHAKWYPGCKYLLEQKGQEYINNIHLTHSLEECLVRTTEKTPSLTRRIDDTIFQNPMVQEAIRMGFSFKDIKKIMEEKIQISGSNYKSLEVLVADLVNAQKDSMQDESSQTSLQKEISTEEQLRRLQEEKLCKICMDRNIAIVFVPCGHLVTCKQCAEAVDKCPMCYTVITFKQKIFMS

[11] = tested on: XIP peptide (Xip251-270) binding; assay: small-molecule binders of XIP peptide, primary screen, biochemical, small-molecule microarray, fluorescence 635/667 nm, 0.1 µg/mL protein (AID 1182); settings: fluorescent protein binding, 635 nm, higher = more signal, called active from +8 up or from −8 down
XIP peptide (Xip251-270) = assay: small-molecule binders of XIP peptide, primary screen, biochemical, small-molecule microarray, fluorescence 635/667 nm, 0.5 µg/mL protein (AID 1183); settings: small-molecule microarray binding, fluorescence 635 nm; higher = more signal
[12] = Plasmodium falciparum growth inhibition, primary screen, strain 3D7, DAPI fluorescence, 100 nL (AID 1184);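 also: parasites grown inside human red blood cells in medium with human serum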; settings: P. falciparum 3D7 growth, 3 d, higher = more signal
[13] = target: Homeobox protein Hox-A13 (Mus musculus) (UniProt Q62424); assay: inhibitors of HoxA13-DNA binding, primary screen, biochemical, fluorescence polarization, labeled oligonucleotide (AID 1185); settings: 15 min, higher = more signal, called active from +8 up or from −8 down
Chain of Homeobox protein Hox-A13 (Mus musculus) (Q62424 whole entry, looked up): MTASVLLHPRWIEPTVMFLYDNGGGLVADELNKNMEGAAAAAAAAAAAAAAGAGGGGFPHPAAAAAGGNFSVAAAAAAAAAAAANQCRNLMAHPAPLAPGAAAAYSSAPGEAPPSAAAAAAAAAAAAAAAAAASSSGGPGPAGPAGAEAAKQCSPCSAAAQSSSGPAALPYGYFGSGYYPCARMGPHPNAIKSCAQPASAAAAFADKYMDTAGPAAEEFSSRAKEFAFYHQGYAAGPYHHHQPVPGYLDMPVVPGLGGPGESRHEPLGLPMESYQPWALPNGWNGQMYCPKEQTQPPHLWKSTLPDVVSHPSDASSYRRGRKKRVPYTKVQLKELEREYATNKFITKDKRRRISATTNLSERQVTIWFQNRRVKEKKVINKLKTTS

[14] = inhibitors of hydroxyurea-induced Chk1 phosphorylation, primary screen, imaging, HeLa, phospho-Chk1 antibody, percent positive cells (AID 1186); settings: hydroxyurea-induced phospho-Chk1 immunofluorescence imaging, higher = more signal
[15] = inhibitors of hydroxyurea-induced Chk1 phosphorylation, primary screen, imaging, HeLa, phospho-Chk1 nuclear intensity (AID 1187); settings: hydroxyurea-induced phospho-Chk1 immunofluorescence imaging, higher = more signal

Row | SMILES | z-score [1] | z-score [2] | z-score [3] | composite z-score [4] | z-score [5] | z-score [6] | z-score [7] | z-score [8] | z-score [9] | composite z-score [10] | composite z-score [11] | composite z-score (XIP peptide (Xip251-270)) | z-score [12] | z-score [13] | z-score [14] | z-score [15]
1 | CCCC[C@@H]1C[C@H]1[C@@H](NC(=O)c1ccccc1)c1ccccc1C(F)(F)F | 0.826 | 0.66 (inactive) | -0.159 (inactive) | -0.454 (inactive) | 0.951 (inactive) | -0.114 (inactive) | -0.372 (inactive) | -0.464 (inactive) | 0.0311 | -0.261 | 0.715 (inactive) | 0.193 | -1.19 | 2.99 (inactive) | 0.726 (inactive) | 0.542 (inactive)
2 | C[C@]1(C(=O)NCCN2CCOCC2)c2ccccc2C(=O)N(Cc2ccccc2)[C@H]1c1ccc(CO)cc1 | 0.702 | -0.46 (inactive) | 0.402 (inactive) | 1 (inactive) | 0.662 (inactive) | 1.2 (inactive) | 0.223 (inactive) | 0.134 (inactive) | 0.85 | 0.144 | 0.946 (inactive) | 0.78 | -1.22 | -3.99 (inactive) | 0.0553 (inactive) | 0.0648 (inactive)
3 | CCC#CCN(Cc1ccccc1Br)[C@H](/C=C/c1ccccc1)[C@@H](O)Cc1ccccc1 | 1.53 | 0.238 (inactive) | 0.753 (inactive) | 0.514 (inactive) | -0.553 (inactive) | 0.846 (inactive) | 1.19 (inactive) | 0.994 (inactive) | 0.0518 | 0.0101 | -0.276 (inactive) | -0.613 | -0.609 | 0.462 (inactive) | -0.415 (inactive) | -0.241 (inactive)
4 | O=C1C2C=CC(C(O)c3ccccc3)N(n3cnnc3)C2C(=O)N1Cc1ccccc1 (stereo not given) | -0.362 | -0.0402 (inactive) | -0.468 (inactive) | -1.03 (inactive) | 1.87 (inactive) | -1.08 (inactive) | -0.456 (inactive) | -1.03 (inactive) | -0.974 | 0.23 | -0.377 (inactive) | -0.179 | 0.454 | -2.02 (inactive) | -1.25 (inactive) | -1.21 (inactive)
5 | C[N+](C)(C)CCCCNC(=O)[C@H]1C[C@H]2C(=O)NCC(=O)N2[C@H]1c1cccc(OCCO)c1 | 0.052 | 0.167 (inactive) | -0.935 (inactive) | -29.2 (active) | 1 (inactive) | 0.105 (inactive) | -0.158 (inactive) | -0.271 (inactive) | -1.15 | 0.133 | 1.88 (inactive) | 0.839 | 0.312 | -2.52 (inactive) | 0.0452 (inactive) | -0.0729 (inactive)
6 | COCCOC(=O)N1C(=O)[C@@]2(c3cc(C#CCNC(N)=O)ccc31)[C@H](C(=O)N1CCCCCCC1)[C@H]1C(=O)O[C@H](c3ccccc3)[C@H](c3ccccc3)N1[C@@H]2c1ccccc1OCCO | 0.0533 | 1.41 (inactive) | 0.188 (inactive) | 0.641 (inactive) | 2.08 (inactive) | 2.43 (inactive) | 0.532 (inactive) | 0.614 (inactive) | 0.368 | 0.291 | 0.252 (inactive) | 0.276 | -1.87 | 3.73 (inactive) | -0.0292 (inactive) | -0.349 (inactive)
7 | COCCOC(=O)N1C(=O)[C@@]2(c3cc(C#CCNC(N)=O)ccc31)[C@H](c1ccccc1OCCO)N1[C@H](c3ccccc3)[C@H](c3ccccc3)OC(=O)[C@H]1[C@@H]2C(=O)NC[C@H](O)c1ccccc1 | 0.904 | 2.79 (inactive) | 0.335 (inactive) | 1.03 (inactive) | 0.87 (inactive) | 2.1 (inactive) | 0.183 (inactive) | -0.32 (inactive) | 0.152 | -0.0911 | 0.88 (inactive) | 0.8 | -1.84 | -3.26 (inactive) | 0.0689 (inactive) | -0.158 (inactive)
8 | CC[C@@H]1C=C(C(=O)O)[C@H](c2ccccc2)N1S(=O)(=O)c1ccc([N+](=O)[O-])cc1 | 0.244 | 0.736 (inactive) | -0.253 (inactive) | 0.264 (inactive) | -0.461 (inactive) | -0.1 (inactive) | -2.44 (inactive) | -1.84 (inactive) | 0.0416 | 0.101 | -0.0477 (inactive) | 0.729 | -1.01 | -3.73 (inactive) | -0.0036 (inactive) | -0.3 (inactive)
9 | COc1ccc([Si](C)(C)[C@@H]2[C@@H](CCO)O[C@]3(C(=O)N(Cc4ccccc4)c4ccccc43)[C@H]2C)cc1 | -1 | 0.212 (inactive) | -0.604 (inactive) | 0.825 (inactive) | 0.13 (inactive) | 0.347 (inactive) | 0.916 (inactive) | -0.326 (inactive) | -0.372 | -0.232 | 0.151 (inactive) | 0.283 | -1.96 | 0.563 (inactive) | -0.0106 (inactive) | 0.402 (inactive)
10 | C#CCCCON=C1C[C@@H](O)[C@@H](O)[C@@H]2[C@@H]3C(=O)N(Cc4ccc5c(c4)OCO5)C(=O)[C@@H]3CC[C@H]12 | 0.168 | 0.0943 (inactive) | -0.255 (inactive) | -0.338 (inactive) | -0.708 (inactive) | 0.162 (inactive) | 0.483 (inactive) | 0.961 (inactive) | 0.126 | -0.127 | 0.892 (inactive) | 0.783 | 0.594 | -0.469 (inactive) | – | –
11 | C#CCCCON=C1C[C@@H](O)[C@@H](O)[C@@H]2[C@@H]3C(=O)N(Cc4ccc5c(c4)OCO5)C(=O)[C@@H]3CC[C@@H]12 | 0.606 | 0.532 (inactive) | 0.241 (inactive) | 0.175 (inactive) | -0.993 (inactive) | 0.577 (inactive) | 0.571 (inactive) | 0.186 (inactive) | 1.42 | 0.0785 | 0.32 (inactive) | 0.104 | -0.0159 | -0.476 (inactive) | – | –
12 | Cc1ccc(S[C@]2(C(=O)NCCCN(C)C)CC(=O)N(Cc3ccccc3)[C@@H]2c2ccc(CO)cc2I)cc1 | -0.896 | -4.78 (inactive) | -2.94 (inactive) | -1.38 (inactive) | -0.369 (inactive) | -1.03 (inactive) | -0.361 (inactive) | -0.554 (inactive) | -2.15 | -0.0848 | 0.066 (inactive) | 0.119 | 0.0943 | -2.06 (inactive) | 0.379 (inactive) | 0.637 (inactive)
13 | C=C(COC)C(=O)CC[C@H](OC(=O)c1ccccc1-c1ccccc1C(=O)O)c1cccc(OCCO)c1 | -1.06 | -17.1 (active) | -0.805 (inactive) | -6.66 (inactive) | 1.99 (inactive) | -5.09 (inactive) | -1.27 (inactive) | -1.04 (inactive) | -0.858 | 0.511 | 0.437 (inactive) | 0.569 | -0.034 | -4.76 (inactive) | 0.369 (inactive) | 0.258 (inactive)
14 | CCCN1C(=O)[C@@]2(CCS(=O)(=O)c3ccccc3)N=C(c3ccc(OCCCO)cc3)O[C@H]2c2ccccc21 | -0.561 | 1.27 (inactive) | -1.03 (inactive) | 2.02 (inactive) | 0.469 (inactive) | 1.56 (inactive) | 0.861 (inactive) | 0.163 (inactive) | -2.15 | -0.072 | 0.261 (inactive) | 0.678 | -2.56 | -3.2 (inactive) | 0.128 (inactive) | 0.371 (inactive)
15 | NC(=O)[C@H]1[C@@H]2C(=O)O[C@@H](c3ccccc3)[C@@H](c3ccccc3)N2[C@@H](c2ccc(O)cc2)[C@]12C(=O)Nc1ccc(C#CCCO)cc12 | -0.744 | -0.383 (inactive) | -0.354 (inactive) | -0.25 (inactive) | -0.0604 (inactive) | -1.03 (inactive) | -0.847 (inactive) | -1.18 (inactive) | -0.616 | 0.135 | -0.0876 (inactive) | -0.413 | -0.629 | -5.7 (inactive) | -0.0158 (inactive) | -0.651 (inactive)
16 | CC1CC/C=C\[C@H]2OC34C=CCN(Cn5nnc6ccccc65)C(=O)[C@H]3N(C(C)CO)C(=O)[C@@H]4C2C(=O)O1 (stereo not given in full) | 0.142 | -0.0496 (inactive) | 0.035 (inactive) | 0.853 (inactive) | -0.0837 (inactive) | 0.472 (inactive) | 0.756 (inactive) | 0.665 (inactive) | 0.0911 | 0.282 | 0.205 (inactive) | 0.0783 | 0.189 | -4.29 (inactive) | -0.087 (inactive) | -0.361 (inactive)
17 | CCCC=C(CCC)[C@@H](NS(=O)(=O)c1ccc(C(F)(F)F)cc1)c1ccc(-c2ccccc2)cc1 | 2.18 | 1.05 (inactive) | 1.14 (inactive) | 0.472 (inactive) | -1.16 (inactive) | 1.41 (inactive) | 0.0852 (inactive) | -0.839 (inactive) | 0.719 | 0.0264 | 0.14 (inactive) | 0.0936 | -0.334 | -1.61 (inactive) | -0.208 (inactive) | -0.144 (inactive)
18 | CCCCCCc1nc(-c2cc(C)c(OC)c(C)c2)cc2c1[Si](C(C)C)(C(C)C)O[C@H]2c1ccccc1 | 0.0796 | 0.54 (inactive) | 0.0808 (inactive) | -0.292 (inactive) | -0.334 (inactive) | 0.315 (inactive) | 0.609 (inactive) | 0.228 (inactive) | 0.219 | -0.244 | -0.408 (inactive) | -0.461 | -0.753 | -1.91 (inactive) | 0.0883 (inactive) | -0.242 (inactive)
19 | CN1C(=O)C2C=CC(C(O)c3ccc(N(C)C)cc3)N(Nc3ccc([N+](=O)[O-])cc3[N+](=O)[O-])C2C1=O (stereo not given) | 0.183 | 0.111 (inactive) | -0.355 (inactive) | -0.548 (inactive) | 0.558 (inactive) | -0.29 (inactive) | -0.243 (inactive) | -0.411 (inactive) | 0.236 | -0.0023 | 0.695 (inactive) | 0.301 | 0.985 | -3.89 (inactive) | 0.347 (inactive) | -0.169 (inactive)
